Bioassay records deposited in PubChem by National Center for Advancing Translational Sciences (NCATS).
Sm TGR inh: qHTS Assay for the Inhibitors of Schistosoma Mansoni Peroxiredoxins | purified TGR, DTNB reduction, TNB absorbance 405 nm | Potency, µM (doses to about 114 µM), for the others: at the top dose activity change, negative = inhibition, hits mostly inhibitors | actives 3% (n = 360,000) | AID 485364, 2010; further: potency means the concentration at half of the fitted maximal effect; on the % scale 0 is the no-effect control and ±100 the full control effect; nearly all actives have a fitted effect of over 60% in size
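TGR 20 nM + NADPH 100 uM (dispensed conc.), cpd preinc 15 min RT; start with NADPH (500 uM addition) then DTNB (15 mM addition). Kinetic TNB absorbance, 405 nm filter. Four-parameter Hill fit across titration.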
CHX counter: Cycloheximide Counterscreen for Small Molecule Inhibitors of Shiga Toxin. cell reporter, cycloheximide protein synthesis inhibition counterscreen. max response, %. actives 12% (n = 300,000). AID 2314, 2010; in the data active means max response mostly above about 13%, no sharp cut-off; inactive means mostly below about 14%; further: read at 38.3 µM for the half of the compounds with a filed dose; 0% is about no effect
Shiga inhibitor: A qHTS for Small Molecule Inhibitors of Shiga Toxin; Vero cells, Shiga toxin protein synthesis inhibition reporter; inhibition, % at 38.7 µM; actives 9.2% (n = 290,000); AID 2315, 2010; in the data active means inhibition mostly above about 28%, no sharp cut-off; inactive means mostly below about 43%; further: 0% is about no effect
Pf growth 96h: Primary qHTS for delayed death inhibitors of the malarial parasite plastid, 96 hour incubation; P. falciparum luciferase reporter growth, 96 h; Potency, µM (doses to about 28.7 µM), inactives show top-dose activity change, negative = inhibition, actives largely listed as inhibitors; actives 6.9% (n = 320,000); further: potency means the concentration at half of the fitted maximal effect; on the % scale 0 is the no-effect control and ±100 the full control effect
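96 h incubation, 37 C, 5% CO2, of luciferase-reporter P. falciparum-infected RBCs (2% hematocrit, 0.05% parasitemia final) with test compounds; endpoint luminescence.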
NS1 function inh: qHTS Assay for Inhibitors of Influenza NS1 Protein Function. Potency, µM (series often up to 46.1 µM), inactives show at the highest dose activity, positive = more growth. actives 0.4% (n = 270,000); calls by dose curve; further: potency means the concentration at half of the fitted maximal effect; actives are rising curves; nearly all actives have a fitted effect of over 50% in size
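Growth recovery, yeast-based: influenza A NS1 expressed in S. cerevisiae causes slow growth, and suppressors are detected by OD600. The parent strain without NS1 is used as positive control.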
Pf growth 48h: Primary qHTS for delayed death inhibitors of the malarial parasite plastid, 48 hour incubation; AID 504832, 2011; Potency, µM (series often up to 28.7 µM), for the others: at the top dose activity change, negative = inhibition, most hits filed as inhibitors; P. falciparum luciferase growth in erythrocytes, 48 h; actives 5.9% (n = 310,000); further: potency means the concentration at half of the fitted maximal effect; on the % scale 0 is the no-effect control and ±100 the full control effect
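Here the parasites carry a stable luciferase gene and grow inside erythrocytes in Albumax-based RPMI medium with compound for one erythrocytic cycle. Activity is scored as loss of luminescent signal.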
* = called active by the depositor; i = inactive; ? = inconclusive; . = no result given; [ ] = remark or other dose. A selection: hits, their analogues and other compounds. The true share with any hit is near 21%. Unless noted, the call rests on the fitted dose curve; in most records, active means well fitted curve in the direction sought with a large enough effect; inconclusive means small, poorly fitted or top-dose-only effect, or another doubt; inactive means no such curve, though single readings can be large; an effect the other way counts as inactive or inconclusive.

SMILES	Sm TGR inh	CHX counter	Shiga inhibitor	Pf growth 96h	NS1 function inh	Pf growth 48h
COc1cccc(OCc2cc(C(=O)N(C)CCC3CCCCO3)no2)c1 (stereo unspecified)	8%	75*	152*	?	-20%	7%
O=C(c1ccc(Cl)cc1)N1CCC(O)(CSc2ccc(Cl)cc2Cl)CC1	-11%	3	11	?	-22%	?
O=C(CNC(=O)c1ccc(Br)o1)NCc1ccc(Cl)cc1Cl	-12%	-4	-15	-29%	7%	5%
Cc1cccc(OCc2nnc(-c3ccccc3)o2)c1	2%	.	.	.	.	.
Cc1cc(C(=O)N/N=C/c2cccnc2)n[nH]1	11%	2	22	26%	0%	27%
Cc1ccsc1C(=O)Nc1nnc(-c2ccco2)o1	2%	18*	14	-11%	-36%	?
Cc1ccccc1C([O-])=Nc1ccc[n+](-c2nc3ccccc3nc2NS(=O)(=O)c2ccccc2)c1	-9%	-3	20	12µM*	1%	?
Cc1cc(=O)[nH]c(SCC(=O)c2ccc(F)c(C)c2)n1	-30%	14*	26	0.26µM*	13%	?
CC1=C(C(=O)OCc2ccccc2)C(c2ccc(C#N)cc2)NC(=O)N1CCCC(=O)O (stereo unspecified)	-13%	-5	-11	-26%	-10%	1%
COc1cccc(NC(=O)CSc2ncc3c(n2)-c2ccc(Cl)cc2N(C)S3(=O)=O)c1	-6%	.	.	.	.	.
Cc1cc(C)c2nc(N3CCC(C(=O)NCc4cccnc4)CC3)sc2c1	-1%	21*	86*	-24%	.	24%
Cc1ccc(C2CC(=O)Nc3c2c(C)nn3-c2nc(C)cc(C)n2)c(C)c1 (stereo unspecified)	-1%	.	.	.	.	.
COc1ccccc1NC(=O)NCCc1ccccc1	3%	9	-1	33%	20%	?
CCC(C)c1ccc(NC(=S)Nc2ccc(OC)cc2C)cc1 (stereo unspecified)	-5%	30*	62*	?	21%	-2%
Cc1ccc(CNC(=O)C2CCCN(C(=O)Nc3ccc(F)cc3)C2)cc1 (stereo unspecified)	1%	-7	8	-4%	-3%	0%
Cc1ccc(NC(=O)NCCCN2CCCC2=O)cc1	-1%	14*	30	-21%	1%	.
O=C(NCc1ccc(F)cc1)c1cc2c(s1)CS(=O)(=O)C2	-3%	-9	-9	6.6µM*	19%	2%
CN1C(=O)C(=Cc2ccccc2OCCOc2ccc([N+](=O)[O-])cc2)C(=O)N(C)C1=O	-16%	21	22	12µM*	.	4%
CCc1nc(SCC(=O)N2CC(=O)Nc3ccccc32)c2c(C)c(C)sc2n1	10%	-4	-6	-145%	15%	?
Cn1c(C(=O)N2CCc3ccccc3C2)cc2oc3ccccc3c21	3%	38*	61*	12%	-23%	107%
COc1ccc(C)cc1NC(=O)CNc1ccccc1CN(C)C1CCCCC1	3%	-1	-10	4.7µM*	.	15µM*
CCCCOc1ccc(-c2nc(SCC(N)=O)n[nH]2)cc1	0%	34*	48	186%	-2%	101%
CC(C)(C)c1nnc(NC(=O)c2cccs2)s1	8%	71*	75*	-8%	-10%	104%
Cc1cccc(NC(=O)Cn2c(=O)ccc3cc(S(=O)(=O)N4CCCC4)ccc32)c1C	9%	.	.	.	.	.
CN1CCN(C(=O)c2ccc3c(c2)N(Cc2ccc(C(F)(F)F)cc2)C(=O)c2ccccc2S3)CC1	-32%	.	.	.	.	.
SMILES	Sm TGR inh	CHX counter	Shiga inhibitor	Pf growth 96h	NS1 function inh	Pf growth 48h
Cc1ccccc1Cn1c(=O)n(CCc2ccccc2)c(=O)c2sc3ccccc3c21	-2%	.	.	.	.	.
O=C(/C=C/c1ccc([N+](=O)[O-])cc1)NCc1cccnc1	-27%	-3	-15	68%	0%	66%
COc1ccc(OC)c(CCNC(=O)c2cnn(-c3ccccc3)c2-n2cccc2)c1	0%	.	.	.	.	.
CC1(C)CC(=O)C(Sc2ccccc2C(=O)O)=C(O)C1	-15%	-1	-1	20%	0%	-4%
CCOC(=O)c1cc2occc2n1CC(=O)N1CCCc2ccccc21	8.9µM*	12	13	i	4%	9.3µM*
CCOc1ccccc1NC(=O)c1c(NC(=O)C(C)Oc2ccc(Cl)cc2)sc2c1CCCCC2 (stereo unspecified)	-2%	.	.	.	.	.
Cc1nnc(N(C)C(=O)c2ccccn2)s1	-1%	-3	-16	40%	-2%	11%
COCCCNC(=O)COc1cc2c(c3oc(=O)c(C)c(C)c13)CCC(C)(C)O2	-1%	-3	-18	-19%	1%	2%[0.00184 µM]
O=C(Nc1ccc(Cl)cc1C(=O)NCc1cccnc1)c1ccc(Cl)cc1Cl	-2%	-3	-6	3.3µM*	-21%	8.3µM*
O=C(NCCc1ccccc1)Nc1ccc(Cl)cc1	5%	46*	46*	17%	-5%	150%
CC(C)=NOc1nc(N(C)C)nc(N(C)C)n1	0%	-3	-2	3%	14%	11%
CCOC(=O)c1sc2nc(CSc3ccccc3)nc(N3CCC(C(N)=O)CC3)c2c1C	-1%	10	27	4.1µM*	.	3.3µM*
Cc1nc(/C(=N/O)C(N)=O)cs1	0%	1	-2	9%	2%	10%
COc1cccc(NC(=O)CN2CCC(C)CC2)c1	-13%	30*	35*	136%	2%	.
CCCCN(C(=O)CNC(=O)c1ccco1)C(C(=O)NC1CCCCC1)c1cccnc1 (stereo unspecified)	2%	-2	-17	42%	12%	0%
Cc1cc(NC(=O)CSc2nc3ccccc3cc2C#N)no1	-3%	17	39*	12%	-13%	21%
COc1ccc2cc(CN(CCc3ccccc3)Cc3nnnn3Cc3ccco3)c(=O)[nH]c2c1	?	-2	-15	8%	-45%	6.6µM*
CCn1cnc2cc(NCc3ccccc3Cl)ccc21	-7%	36*	67*	1.5µM*	-49%	0%
COc1ccccc1-c1c(-c2ccc(O)cc2O)n[nH]c1C(F)(F)F	4%	0	-5	13µM*	5%	?
COc1ccc(N2CC(C(=O)Nc3cccc(OC(C)C)c3)CC2=O)cc1 (stereo unspecified)	2%	1	-7	?	8%	24%
COc1ccc(/C=C/C(=O)Nc2sc3c(c2C(N)=O)CCC(C)C3)cc1OC (stereo unspecified)	-2%	.	.	.	.	.
CCN(CC)CCn1c(NC(=O)c2ccc(Cl)cc2)nc2ccccc21	3%	19*	20	3.7µM*	3%	.
